A selection: hits, their analogues and other compounds. The true share with any hit is near 1.1%.
MOR-DOR ag-1 = OPRM1-OPRD1 heterodimerization agonism | P35372+P41143 | cells, luminescence | activation, % at 9.3 µM | 340,000 compounds, 0.3% hits
Target sequence (P35372 whole entry, looked up): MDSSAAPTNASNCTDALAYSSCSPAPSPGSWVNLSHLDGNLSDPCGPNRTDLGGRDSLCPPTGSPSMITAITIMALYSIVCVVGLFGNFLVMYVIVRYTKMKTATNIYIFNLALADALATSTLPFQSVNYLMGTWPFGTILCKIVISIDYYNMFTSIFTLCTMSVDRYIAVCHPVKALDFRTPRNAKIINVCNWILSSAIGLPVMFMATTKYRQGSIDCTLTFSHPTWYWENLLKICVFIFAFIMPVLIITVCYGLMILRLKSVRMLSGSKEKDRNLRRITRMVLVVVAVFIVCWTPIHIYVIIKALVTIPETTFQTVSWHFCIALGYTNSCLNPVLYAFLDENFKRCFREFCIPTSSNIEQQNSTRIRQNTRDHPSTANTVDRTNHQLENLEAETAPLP
Target sequence (P41143 whole entry, looked up): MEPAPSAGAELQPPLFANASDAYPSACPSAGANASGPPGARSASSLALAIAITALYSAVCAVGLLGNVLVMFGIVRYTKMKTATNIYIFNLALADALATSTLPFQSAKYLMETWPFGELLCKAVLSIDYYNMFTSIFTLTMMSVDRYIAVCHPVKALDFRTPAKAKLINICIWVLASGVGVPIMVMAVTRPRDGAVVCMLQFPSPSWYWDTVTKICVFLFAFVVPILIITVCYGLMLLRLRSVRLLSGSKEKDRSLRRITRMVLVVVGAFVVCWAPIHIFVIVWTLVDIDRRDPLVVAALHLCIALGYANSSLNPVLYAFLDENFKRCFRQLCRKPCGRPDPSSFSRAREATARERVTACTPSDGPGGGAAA
OPRM1-OPRD1 inv = inverse agonist of human OPRM1-OPRD1 heterodimerization; P35372+P41143; cell-based MOR-DOR heterodimer luminescence, inverse agonism; inhibition, % at 9.3 µM; 340,000 compounds, 0.21% hits; AID 504357; in the data active = inhibition above about 22%, passing the limit was not always enough
HTR5A ag = activates human HTR5A in OPRM1-OPRD1 agonist counter-screen; P47898; HTR5A agonist assay, luminescence, cell-based; activation, % at 9.3 µM; 340,000 compounds, 0.61% hits; AID 504692; in the data active = activation mostly above about 9.5%, no sharp cut-off; inactive = mostly below about 7.6%
HTR5A inv ctr = inverse agonist of human HTR5A in OPRM1-OPRD1 counter-screen; HTR5A cell line, luminescence, inverse agonism; inhibition, % at 9.3 µM; 340,000 compounds, 0.083% hits; in the data active = inhibition mostly above about 23%, no sharp cut-off; inactive = mostly below about 18%
MOR-DOR ag-2 = promotes OPRM1-OPRD1 heterodimerization in HTR5A counter-screen; shares compounds with HTR5A ag; U2OS counter-screen cells, complementation luminescence, 3 h; activation, % at 9.3 µM; 800 compounds, 13% hits; AID 504913
HTR5A ag conf = confirmation of human HTR5A agonists; shares compounds with HTR5A ag; HTR5A agonist cell assay, luminescence; activation, % at 9.3 µM; 800 compounds, 17% hits; AID 504915; in the data active = activation above about 17%
Large screens that a line does not name were inactive (follow-up assays come after a bar, where shown). Rule as the data show it, unless noted: active = activation above about 18%; inactive = the rest.

Cc1cccc(OCc2n(CC(=O)OC3CC(C)CCC3C(C)C)c3ccccc3[n+]2C)c1 (stereo not given)	HTR5A ag 17 | MOR-DOR ag-2 inactive | HTR5A ag conf inactive
COc1ccc2sc(-c3ccc(S(C)(=O)=O)cc3)c(C#CCO)c2c1	none
COc1ccccc1CNC(=O)CSc1cc(=O)n(C)c2ccccc12	none
COc1ccc(CCNC(=O)CC2SC(=NCc3ccccc3OC)NC2=O)cc1 (stereo not given)	none
COc1ccc(NC(=O)CSc2c3c(nc4cc(Cl)ccc24)CCCC3)cc1OC	none
CC1(OC(=O)CCc2ccccc2)C(=O)C=C2C=C(c3ccc(C#N)cc3)N(CCc3c[nH]c4ccccc34)C=C2C1=O (stereo not given)	HTR5A ag 20 | MOR-DOR ag-2 inactive | HTR5A ag conf inactive
O=C(NCCc1ccc(Cl)cc1)c1cc(-c2ccccn2)nc2ccccc12	none
COc1cccc(NC(=S)N2CCCN(Cc3ccc(F)cc3)C2)c1	HTR5A ag 33 | MOR-DOR ag-2 inactive | HTR5A ag conf 26
COc1ccc(S(=O)(=O)Cc2ccc(C(=O)N3CCOCC3)o2)cc1	none
O=C(Oc1c(Cl)cc(Cl)c2cccnc12)c1ccco1	HTR5A ag 26 | MOR-DOR ag-2 inactive | HTR5A ag conf inactive
COc1ccc(CCC(=O)Nc2cc3c4c(c2)CCC(=O)N4CCC3)cc1	none
C=CCc1cccc2cc(C(=O)N3CCN(C(=O)c4ccccc4)CC3)c(=O)oc12	HTR5A ag 16 | MOR-DOR ag-2 inactive | HTR5A ag conf inactive
O=C(CCl)N(c1ccc(Cl)cc1)c1c[nH]c2ccccc12	HTR5A ag 16 | MOR-DOR ag-2 inactive | HTR5A ag conf 21
Cc1ccc(S(=O)(=O)Nc2ccccc2N(C)S(=O)(=O)c2ccc(C)cc2)cc1	none
Cc1nn(Cc2ccc(Cl)cc2Cl)c(C)c1NC(=O)NC12CC3CC(CC(C3)C1)C2	none
Clc1nc(-c2ccccc2)cc(-c2ccccc2)n1	none
C=CCn1c(SCC(=O)c2ccc(OC)cc2)nnc1-c1cc2cccc(OC)c2o1	HTR5A ag 15 | MOR-DOR ag-2 inactive | HTR5A ag conf inactive
O=C(Nc1ccccc1)/C(=C/c1cccc(Br)c1)NC(=O)c1ccco1	none
CN1C(=O)c2cccc3c(S(=O)(=O)Nc4ccc(O)c(C(=O)O)c4)ccc1c23	none
COc1ccccc1C(CNC(=O)c1cccc(S(=O)(=O)Nc2ccc(F)cc2)c1)N1CCCC1 (stereo not given)	HTR5A ag 65 | MOR-DOR ag-2 inactive | HTR5A ag conf inactive
COCCCNc1nc(N)c([N+](=O)[O-])c(NCC2CCCO2)n1 (stereo not given)	HTR5A ag 15 | MOR-DOR ag-2 inactive | HTR5A ag conf inactive
CCNC(=S)NNc1nncc2ccccc12	HTR5A ag 16 | MOR-DOR ag-2 36 | HTR5A ag conf inactive
Oc1ccccc1C1=NCCNC(C(F)(F)C(F)F)=C1	none
CCc1cc2c(C)ccc(C)c2nc1SCC(=O)Nc1cc(C)on1	none
O=C(CS(=O)(=O)c1ccc(F)cc1)Nc1nnc(-c2ccccc2Cl)o1	HTR5A ag 34 | MOR-DOR ag-2 inactive | HTR5A ag conf inactive
Cc1ccc(C)c(S(=O)(=O)Nc2ccc(C(=O)NCCc3ccccn3)cc2)c1	none
Cc1cc(C)cc(OCC(=O)Nc2nc(-c3ccccn3)cs2)c1	HTR5A ag 21 | MOR-DOR ag-2 inactive | HTR5A ag conf 64
COc1cccc(N2CCN(C(=O)CCCCCn3c(=S)[nH]c4cc5c(cc4c3=O)OCO5)CC2)c1	HTR5A ag 21 | MOR-DOR ag-2 inactive | HTR5A ag conf 21
Cc1cc(C(C)(C)C)cc(C)c1CC1=NCCN1	HTR5A ag 90 | MOR-DOR ag-2 inactive | HTR5A ag conf 90
O=C1Nc2ccccc2C1=Nc1ccc(S(=O)(=O)Nc2nccs2)cc1	none
CCCCNC(=O)CCn1c(=O)c2ccccc2n(Cc2ccc(Cl)cc2)c1=O	HTR5A ag 18 | MOR-DOR ag-2 inactive | HTR5A ag conf inactive
Cc1ccc(C)c(C(=O)COC(=O)CNS(=O)(=O)c2ccccc2)c1	none
CC(=O)N1CCN(c2nnc(-c3ccccc3)c3ccccc23)CC1	none
COc1ccccc1CN(C)C(=O)CN1CCN(C(=O)c2cccs2)CC1	HTR5A ag 15 | MOR-DOR ag-2 inactive | HTR5A ag conf 32
COc1ccc(NC(C)=O)cc1CP(=O)(c1ccccc1)c1ccccc1	none
COc1ccc(C(=O)N2CCN(CCc3ccccc3)CC2)cc1[N+](=O)[O-]	HTR5A ag 19 | MOR-DOR ag-2 inactive | HTR5A ag conf inactive
CCOc1ccc(N2CC(C(=O)NCCc3c[nH]c4ccc(OC)cc34)CC2=O)cc1 (stereo not given)	HTR5A ag 20 | MOR-DOR ag-2 inactive | HTR5A ag conf inactive
O=C(NC1CCN(Cc2ccccc2)CC1)c1cccc(S(=O)(=O)Nc2ccc(SC(F)F)cc2)c1	HTR5A ag 19 | MOR-DOR ag-2 inactive | HTR5A ag conf inactive
CC(=O)Nc1nonc1NC(C)=O	none
COc1ccc(NC(=O)CN(C)C(=O)/C=C/c2ccc(S(=O)(=O)N3CCCCCC3)cc2)cc1	none
COc1cc(C(=O)O)ccc1OCc1ccncc1	HTR5A ag 16 | MOR-DOR ag-2 inactive | HTR5A ag conf inactive
CCN(CC)CCN(C(=O)c1ccc2c(c1)OCCO2)c1nc2ccc(C)cc2s1	none
CCCCCCOc1ccc(NC(=O)CC2C(=O)N(CC)C(=S)N2Cc2ccco2)cc1 (stereo not given)	HTR5A ag 15 | MOR-DOR ag-2 inactive | HTR5A ag conf inactive
O=C(CN1C(=O)NC2(CCCCC2)C1=O)Nc1ccc(Cl)cc1	none
COC(=O)C1=C(C)N(CCc2c[nH]c3ccc(OC)cc23)C(=O)C1	HTR5A ag 17 | MOR-DOR ag-2 inactive | HTR5A ag conf 42
COc1ccccc1CNC(=S)Nc1ccc2nc(N3CCN(C)CC3)cc(C)c2c1	HTR5A ag 70 | MOR-DOR ag-2 inactive | HTR5A ag conf 70
Cc1ccc(Nc2nc(N)nc(CN3CCN(Cc4ccc5c(c4)OCO5)CC3)n2)cc1Cl	HTR5A ag 18 | MOR-DOR ag-2 inactive | HTR5A ag conf inactive
CCc1ccc(/C=C/C(=O)c2cc(Br)ccc(=O)c2O)cc1	HTR5A ag 17 | MOR-DOR ag-2 42 | HTR5A ag conf inactive
CCOC(=O)c1nnn(-c2nonc2-n2cccc2)c1-c1cccc([N+](=O)[O-])c1	none
Nc1nonc1C(=O)NCCNCc1cc(Br)ccc1OCc1ccc(F)cc1	none
COc1cc(CCNc2ccc3nnc(-c4ccccc4)n3n2)cc(OC)c1OC	HTR5A ag 17 | MOR-DOR ag-2 inactive | HTR5A ag conf inactive
Cc1ccc(C)c(S(=O)(=O)NCc2ccncc2)c1	HTR5A ag 15 | MOR-DOR ag-2 inactive | HTR5A ag conf inactive
N/C(=N\OC(=O)/C=C/c1ccccc1Cl)c1ccccn1	none

Assay outcomes from PubChem BioAssay.
